The record followed here is PubChem BioAssay (NCATS).

Values joined by “and” are separate entries in the source; they are usually repeats but may differ in a detail not shown here. Identical values can stand only once. Records with an inconclusive call do not appear. Values without a mark were called inactive. Active and inactive are the calls of the source. The call rests on the fitted dose curve; in most records, active means well fitted curve in the direction sought with a large enough effect; inconclusive means small, poorly fitted or top-dose-only effect, or another doubt; inactive means no such curve, though single readings can be large; an effect the other way counts as inactive or inconclusive. Where a SMILES comes first, the peptide text is derived from it. [ ]: non-standard residue; d: D form. Hyp = O=C(O)[CH]1C[CH](O)CN1; Phe(ol) = N[CH](CO)Cc1ccccc1; Iva = CC[C](C)(N)C(=O)O; Aib = CC(C)(N)C(=O)O
Further: nearly all actives have a fitted effect of over 70% in size.
On the % scale 0 is the no-effect control and ±100 the full control effect; potency means the concentration at half of the fitted maximal effect.

One assay can be described thus: Primary qHTS for inhibitors of nuclear receptor binding SET domain protein 2 (NSD2) in an isogenic RCH-ACV NSD2 p.E1099K mutant (9B) (AID 1645876). The note with it: RCH-ACV NSD2 E1099K (9B) viability, CellTiter-Glo, 72 h; series mostly up to 44.9 µM.
With `C=C1C(=O)OC2/C=C(\C)CC/C=C(\C)CC(OC(C)=O)C12` (stereo not drawn), the Potency was 12900 nM (active).
Same read-out and setting: next, `O=C(Nc1cccc(C(F)(F)F)c1)Nc1ccc(Br)cc1-c1nn[nH]n1`: “inactive”; `CC(C)(C)Sc1c(CC(C)(C)C(=O)O)n(Cc2ccc(Cl)cc2)c2ccc(OCc3ccc4ccccc4n3)cc12`: “inactive”.
Take `CCNC(=O)C#Cc1ccc2c(C(=Nc3ccc(CN(C)C)cc3)c3ccccc3)c(O)[nH]c2c1`: the Potency was 512 nM (active).
The same measure, in the same setting: the value for `Cc1cc(-c2ncc(-c3cccnc3)cc2/C=C/c2ccccc2)cnc1-c1cccnc1` was “inactive”; that for `C[C@H]1CC[C@@]2(OC1)O[C@H]1CC3[C@@H]4CC[C@@H]5C[C@@H](O[C@@H]6O[C@H](CO)[C@@H](O[C@@H]7O[C@@H](C)[C@H](O)[C@@H](O)[C@H]7O)[C@H](O)[C@H]6O[C@@H]6O[C@H](CO)[C@@H](O)[C@H](O)[C@H]6O)CC[C@]5(C)C4CC[C@]3(C)[C@H]1[C@@H]2C` (stereo partly drawn) was 3880 nM (active); that for `CC(C)CC(=O)c1c(O)cc2c(c1O)C(CC(C)C)C1=C(O2)C(C)(C)C(=O)C(C)(C)C1=O` (stereo not drawn) was 10000 nM (active).
Take `CCC(C)(NC(=O)C(CCC(N)=O)NC(=O)C1CC(O)CN1C(=O)C(C)(C)NC(=O)C(C)(C)NC(=O)C(CC(C)C)NC(=O)CNC(=O)C(NC(=O)C(C)(C)NC(=O)C(C)(C)NC(=O)C(C)(C)NC(=O)C(Cc1ccccc1)NC(C)=O)C(C)C)C(=O)N1CC(O)CC1C(=O)NC(C)(C)C(=O)NC(CO)Cc1ccccc1` (stereo not drawn) (Ac-F[Aib][Aib][Aib]VGL[Aib][Aib][Hyp]Q[Iva][Hyp][Aib][Phe(ol)]; configuration not given here): the activity change, negative = viability loss was -11.4% [at 9.23 µM].
`CCn1c2ccccc2c2cc(Nc3ccnc(NCCCN4CCOCC4)n3)ccc21`: the Potency was 2900 nM (active).
On the same count and under the same terms, next, `CNC(=O)c1ccc2c(c1)CCO[C@H]2CCN1CCN(c2ccc(OC)cc2)CC1`: “inactive”; `C=C1CC2OC(=O)C(=C)C2C(OC(=O)/C(C)=C\C)CC2(C)OC1=CC2=O` (stereo not drawn): 2010 nM (active).

The next assay can be described thus: Primary qHTS for inhibitors of nuclear receptor binding SET domain protein 2 (NSD2) in an RCH-ACV wild type WT cells (2C) (AID 1645877). The note with it: RCH-ACV (leukaemia line) NSD2 WT (2C) viability, CellTiter-Glo, 72 h; series mostly up to 44.9 µM.
In the case of `C=C(C)C(=O)O[C@H]1[C@H]2C(=C)C(=O)O[C@@H]2C[C@@H](C)[C@@H]2O[C@@H]2C(=O)[C@](C)(O)[C@@H]1OC(=O)C(=C)C`, the Potency was 1.26 µM (active).
Same read-out and setting: next, `CC(C)CCNC(=O)[C@H](CC(C)C)NC(=O)[C@H]1O[C@@H]1C(=O)O`: “inactive”; `C=C1C(=O)O[C@H]2C3=C(C)CCC[C@]3(C)C(=O)C[C@@H]12`: 1.29 µM (active); `COC1CC(O[C@H]2CC[C@]3(C)C4CC[C@]5(C)C(C6=CC(=O)OC6)=CCC56OC46CC[C@@H]3C2)OC(C)C1O[C@@H]1O[C@H](CO[C@@H]2O[C@H](CO)[C@@H](O)[C@H](O)[C@H]2O)[C@@H](O)[C@H](O)[C@H]1O` (stereo partly drawn): 2.75 µM (active).
Still for that read-out and setting: the value for `C=C(C)C(=O)O[C@H]1C[C@@](C)(O)C2(O)CCC(C)(/C=C3/OC(=O)C(COC)=C31)O2` (stereo partly drawn) was 0.713 µM (active); that for `N#Cc1ccc(O[C@@H]2c3ccccc3C[C@H]2N2CCC[C@@H](N)C2)c(Cl)c1` was 18.3 µM (active).
On the same count and under the same terms, the value for `CCc1cccc(CC)c1-n1c(C=C(C)C)c(C(=O)N2CCNCC2)cc(-c2nc(-c3ccc(C(F)(F)F)cc3)cs2)c1=O` was 10 µM (active).
For the compound `COc1cccc(NCCC2(c3ccccc3)CC(C)(C)OC(C)(C)C2)c1`, the Potency entry is “inactive”.
Still for that read-out and setting: the value for `COc1cc(F)c(F)c(Nc2ccc(I)cc2F)c1NS(=O)(=O)C1(CC(O)CO)CC1` (stereo not drawn) was 25.8 µM (active); that for `O=C1Nc2ccccc2-c2nc3ccccc3c(=O)n2-c2c(O)cccc21` was “inactive”.
Same read-out and setting: the value for `Nc1nc(Cl)nc2c1ncn2C1OC(CO)C(O)C1F` (stereo not drawn) was 0.0082 µM (active); that for `Cc1[nH]c2ccccc2c1CCNCc1ccc(/C=C/C(=O)NO)cc1` was 18.3 nM (active) and 52.5 nM (active).
Turning to `C/C(=C/C=C\C=C\Cc1cnco1)[C@@H](O)C(C)(C)C(N)=O`, the Potency result is “inactive”.
The same measure, in the same setting: next, `O=c1ccc2ccc(OCCCCN3CCN(c4cccc5sccc45)CC3)cc2[nH]1`: 16.3 µM (active); `C=C1C(=O)O[C@@H]2C(OC(=O)/C(C)=C\C)/C(C)=C\C(=O)/C=C(\C)C[C@H](O)[C@@H]12` (stereo partly drawn): 1.6 µM (active); `C=C1C(=O)O[C@H]2C[C@@H](C)[C@@H]3CCC(=O)[C@@]3(C)C[C@H]12`: 3.65 µM (active).
Still for that read-out and setting: the value for `CC(C)C[C@@H](C(=O)N[C@@H](Cc1ccc(OCc2ccccc2)cc1)C(=O)NC(C)(C)C)N(C)Cc1ccc(C(C)(C)C)cc1` was “inactive”.
